Results reported in publication PMC12864922, “TDP-43 directly inhibits mRNA accumulation in neurites through modulation of mRNA stability”.
Over roughly 9,900 sequences, “r (bound/input frequency ratio)” has its median near 0.7; the highest 2% begin near 6.5. The entries come from a sample that favours the highest values as a whole.

B1: ENSMUSG00000029636.126|Wasf3 (ssRNA)
RNA: GGGAGUUCUACAGUCCGACGAUCGCUUCGAUAUCCGCAUGCUAUCACUUUCAUGGCUAGCCCUGAUAGCGUUGGGCACCAGUUAGCCAGGCCAUGUUCAAGCUGCCUAGAGUCUGCAGAGCUUGCAUGGCAGAGCGGCCGCAUCUGGUUCCCUCCUACUCCACCCAGUGGAAAAGAGACCUCCACGUUUUAUUUUCUGGGAUCCCUGCUCCUCUGUUCACCAGGGAGUGAGCACAGGUCAGCACCUCACCCCCCUUGCUCUGAAUCAUGGAAGCUUGGCUUUAGCUGAGAGAUGCCACCAGCUCUCUUGCGGUCGCACUAGUGUGGAAUUCUCGGGUGUCAAGG
B2: ENSMUSG00000038916.65|Soga3 (ssRNA)
RNA: GGGAGUUCUACAGUCCGACGAUCGCUUCGAUAUCCGCAUGCUAACCUUUCUUUGUUUUGCACUCUUGAGUCAUAGUUGACUGGCUGACUGUGAAAAAUGGACAAAGUCUCAUAAUUAUUCUGUAGGAAUUGAGUAUUAUUUUACACCUGGAAAAUUUCAGCUGGUUGCAUUUUCAAAUUCAUGUAGAGGCAUUAAUUAUAAGUCAAUGUAGAUGAUUUAUAAAUUAUCUCUGUUAUAAAUUAUGUAGAUUUGUAAGCAUGCUGUUACUCAUGUUAGACAAAAAGGAAAACAUCAAUGUCUAAUCUCUUGCGGUCGCACUAGUGUGGAAUUCUCGGGUGUCAAGG
B3: ENSMUSG00000061578.1302|Ksr2 (ssRNA)
RNA: GGGAGUUCUACAGUCCGACGAUCGCUUCGAUAUCCGCAUGCUAGGGAUUGGCUGUAGUUAAUUAAAAGCACCUGUCUCUGUCAUCUCUGCACCCAACUGAAUCUCCCACCCUCAAGUGUACCUCUCAGGAUAUCCCCAGGCACACGAAGAUGGAAUGGAAAGCCAGUGGGUAUCUCCCACCCACUUAGAUGCUGAUGGCCUGGGACUAUAAACAGGGACAGUUGGGUCUCCUAAGGAAUAGCUUCCAGGUCCAGGAUGCUGGCAUCUCCCAGAGAGAACUCCAUCCCCUGACCACCAAGGCCUCUCUUGCGGUCGCACUAGUGUGGAAUUCUCGGGUGUCAAGG
B4: ENSMUSG00000061578.924|Ksr2 (ssRNA)
RNA: GGGAGUUCUACAGUCCGACGAUCGCUUCGAUAUCCGCAUGCUACAUGAGCCCAGAUAGUCAAAGACUUCAGCACAAGGGUGUUUAGAGUAGGCAGUGUGGAAGUAUCAAUAAGGUUAUUGAGAUGAGGAUUUAGAAAGAUCCAUGUAUAAAAGGUCUAGAAGGAUGAAGAUCUAAAACAAGAAGACUGCAUGUUAACGCUCCUGCCACUGUUGCCCCUUCCUUUACCCUUGGCAGACAUUGCUAAUCAAUCUCAGCACAGUUUCCAACCACAGUCAUAGAACAUUUGCCACAAAGGCCCUGGACUCUUGCGGUCGCACUAGUGUGGAAUUCUCGGGUGUCAAGG
B5: ENSMUSG00000058297.294|Spock2|77:82 (ssRNA)
RNA: GGGAGUUCUACAGUCCGACGAUCGCUUCGAUAUCCGCAUGCUAAGAGAGAAUGAGAGAGAAUGAGAGAGAGAAUACCCGAGGGCCACCCUGAUGCCCAGGAAGAGUGAGGGCAGCCCCCACACACGUGGAAGAGGCUGGGCAGCUAGCUACUGGGGACCUUGUGCUGAGGCUUCCAGGACAAAGCCCCAGUCUGGCUCUCCCCCAGCCUCUCAGGGGCACUGGCUGGUCACAUCCACUGAGUAUUGAUCGGUUGGACUUUAGGGAAGAGCCUCCUCCUUCCCAUUCCUUUCUGCCACCCUGGACUCUUGCGGUCGCACUAGUGUGGAAUUCUCGGGUGUCAAGG
B6: ENSMUSG00000058297.292|Spock2|89:94 (ssRNA)
RNA: GGGAGUUCUACAGUCCGACGAUCGCUUCGAUAUCCGCAUGCUAAGAGAGAAAGAGAGAGAGAAUGAGAGAGAAUGAGAGAGAGAAUACCCGAGGGCCACCCUGAUGCCCAGGAAGAGUGAGGGCAGCCCCCACACACGUGGAAGAGGCUGGGCAGCUAGCUACUGGGGACCUUGUGCUGAGGCUUCCAGGACAAAGCCCCAGUCUGGCUCUCCCCCAGCCUCUCAGGGGCACUGGCUGGUCACAUCCACUGAGUAUUGAUCGGUUGGACUUUAGGGAAGAGCCUCCUCCUUCCCAUUCCUUUCCUCUUGCGGUCGCACUAGUGUGGAAUUCUCGGGUGUCAAGG
B7: ENSMUSG00000058297.291|Spock2|95:100 (ssRNA)
RNA: GGGAGUUCUACAGUCCGACGAUCGCUUCGAUAUCCGCAUGCUAAGAGAGAGAGAGAAAGAGAGAGAGAAUGAGAGAGAAUGAGAGAGAGAAUACCCGAGGGCCACCCUGAUGCCCAGGAAGAGUGAGGGCAGCCCCCACACACGUGGAAGAGGCUGGGCAGCUAGCUACUGGGGACCUUGUGCUGAGGCUUCCAGGACAAAGCCCCAGUCUGGCUCUCCCCCAGCCUCUCAGGGGCACUGGCUGGUCACAUCCACUGAGUAUUGAUCGGUUGGACUUUAGGGAAGAGCCUCCUCCUUCCCAUUCUCUUGCGGUCGCACUAGUGUGGAAUUCUCGGGUGUCAAGG
B8: ENSMUSG00000061578.830|Ksr2|59:63;101:105;176:180 (ssRNA)
RNA: GGGAGUUCUACAGUCCGACGAUCGCUUCGAUAUCCGCAUGCUAAUAGAAACAGCAUUCUGGCUCACAGUUUCAAAGGGCUCAGUCCAUAGCUGCCUGACUCACACAUUCUAGGCCUUUCUUGAGGCAAGUGUUCAUCAUGAUACACACAGGGUGAGGAGGAGUUUCUUCAUGGCAAACAGGAAGCAAAGAGCAAUACAGGAAAAGGUCAGGGGUGAGAACACACAUUGCCACUUCCUCCAGCUAGGACCUUUGAGCAUCACAUUGUGAAGCCAUCCAGGGACUUGGGGGUUAGGUCAGAGGUACUCUUGCGGUCGCACUAGUGUGGAAUUCUCGGGUGUCAAGG
B9: ENSMUSG00000032194.214|Kank2 (ssRNA)
RNA: GGGAGUUCUACAGUCCGACGAUCGCUUCGAUAUCCGCAUGCUAUUGUUGUUGUUUCUUUGUUUCUUUUCUUCAUAAAGAAGAAAAAGGAAACAACUUCUAGAUGUGCCUUGCGAUAGGGAGGACUUUGUCCUCUCAAGUCUCCCUGUCGUAUCCAGAUCACAGCUGAACCCACUGGGCCUUGGCGCCAAACCUCAGCAGGGCAGCAUUGAGACUCAUGGACUAAAGGAAAGUGUUCACUCUUCUAGACAAGUGGGUCUCUUGGUUUGAUGGAGUCUUACUCCGCUUGAGUUUUGUAGAAGGGGCUCUUGCGGUCGCACUAGUGUGGAAUUCUCGGGUGUCAAGG

These binders were tested against TDP-43 (Homo sapiens, UniProt Q13148 1-414) (assay: RNA Bind-n-Seq with designed 260-mer pool; 25 mM Tris-HCl, 150 mM KCl, 3 mM MgCl2, BSA (printed 500 mg/mL), 20 units/mL SUPERase IN; pH not stated; 500 nM RNA pool, 1 h, 4 C; TDP-43 5, 50, 500 nM; high values mean tight binding). Settings: protein: recombinant; tags: SBP (GST cleaved off with PreScission; pGEX-GST-SBP).
Sequence of TDP-43 (Q13148 whole entry): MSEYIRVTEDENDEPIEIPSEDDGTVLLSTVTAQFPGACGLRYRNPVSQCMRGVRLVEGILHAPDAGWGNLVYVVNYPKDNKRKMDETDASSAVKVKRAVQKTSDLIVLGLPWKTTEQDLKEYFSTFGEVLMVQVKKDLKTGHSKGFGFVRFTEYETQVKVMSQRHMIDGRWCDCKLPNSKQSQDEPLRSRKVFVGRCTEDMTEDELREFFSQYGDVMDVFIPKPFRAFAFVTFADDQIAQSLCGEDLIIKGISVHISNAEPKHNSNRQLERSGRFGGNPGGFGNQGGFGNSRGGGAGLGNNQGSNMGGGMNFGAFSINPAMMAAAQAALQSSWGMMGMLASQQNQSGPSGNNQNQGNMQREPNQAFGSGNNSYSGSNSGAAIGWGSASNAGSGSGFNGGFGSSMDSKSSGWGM
Method in brief: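 Duplicate measurements used two independent batches of recombinant SBP-tagged TDP-43, which was captured on streptavidin beads at 5, 50 or 500 nM. The beads were incubated with 500 nM of an in vitro-transcribed 260-nt 3′ UTR oligo pool for 1 h at 4 °C in 25 mM Tris-HCl, 150 mM KCl, 3 mM MgCl2, BSA and SUPERase IN. After washing, biotin elution, reverse transcription, PCR amplification and sequencing, binding was expressed as R: each oligo's normalized read abundance in the bound sample over its abundance in input.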

| Binder | binding signal |
| --- | --- |
| B1 | 1.2 R (bound/input frequency ratio) |
| B2 | 0.077 R (bound/input frequency ratio) |
| B3 | 0.444 R (bound/input frequency ratio) |
| B4 | 1.12 R (bound/input frequency ratio) |
| B5 | 2.62 R (bound/input frequency ratio) |
| B6 | 5.57 R (bound/input frequency ratio) |
| B7 | 8.71 R (bound/input frequency ratio) |
| B8 | 0.325 R (bound/input frequency ratio) |
| B9 | 0.273 R (bound/input frequency ratio) |
